The subject of assay [1] is TAB109. Description: qHTS profiling for inhibitors of Plasmodium falciparum proliferation (AID 504749). Also: nearly all actives have a fitted effect of over 60% in size. Also: potency is read from the fitted curve at half-maximal effect. To be noted: P. falciparum in erythrocytes, SYBR Green DNA, 72 h; series mostly up to 28.7 µM. The essentials: (§1)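 P. falciparum-infected erythrocytes (0.3% parasitemia, 2.5% hematocrit) incubated with compound 72 h at 37 C, 5% CO2. Parasite DNA detected by SYBR Green after lysis, overnight at room temperature; normalised to 0.29 uM artemisinin and DMSO.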
For orientation: Quantitative high-throughput screening tests each substance at several concentrations.

Assay [2] has as its system TAB113. Described as above. To be noted: P. falciparum in erythrocytes, SYBR Green DNA, 72 h; series mostly up to 28.7 µM. The essentials: as §1
Assay [3] deals with TAB165. The description is as above. To be noted: P. falciparum in erythrocytes, SYBR Green DNA, 72 h; series mostly up to 28.7 µM. In short, it runs like this: as §1
The subject of assay [4] is W2. The assay is described as above. To be noted: P. falciparum in erythrocytes, SYBR Green DNA, 72 h; series mostly up to 28.7 µM. In short, it runs like this:
as §1

Assay [5] deals with CRL-7250. Description: Cytotoxic Profiling of Annotated Libraries Using Quantitative High-Throughput Screening (AID 1296008). Also: nearly all actives have a fitted effect of over 60% in size. As to max response: % is scaled to controls: 0 for no effect and ±100 for the full control effect. Conditions: Five cell lines viability, CellTiter-Glo ATP luminescence, 48-72 h; max response: stronger effect = lower value. In short, it runs like this:
(§2)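 Cells exposed to compounds for 48 or 72 hr at 37 degrees Celsius. Viability read as ATP-coupled luminescence with CellTiter-Glo after 10 min at room temperature.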
For orientation: In ATP-based viability assays light output follows the ATP content of the culture.

The test system of assay [6] is HEK293. Described as above. Conditions: Five cell lines viability, CellTiter-Glo ATP luminescence, 48-72 h; max response: stronger effect = lower value. The essentials:
as §2

The subject of assay [7] is HaCat. Described as above. To be noted: Five cell lines viability, CellTiter-Glo ATP luminescence, 48-72 h; max response: stronger effect = lower value. In short, it runs like this: as §2
Assay [8] has as its system KB-3-1. The description is as above. To be noted: Five cell lines viability, CellTiter-Glo ATP luminescence, 48-72 h; max response: stronger effect = lower value. The essentials:
as §2

In assay [9] the test system is NIH3T3. The description is as above. Conditions: Five cell lines viability, CellTiter-Glo ATP luminescence, 48-72 h; max response: stronger effect = lower value. The essentials: as §2
The test system of assay [10] is CRL-7250. Description: qHTS assay to identify novel small-molecules to repurpose for Merkel cell carcinoma treatment (AID 1296009). Also: nearly all actives have a fitted effect of over 60% in size. Also: potency is read from the fitted curve at half-maximal effect. To be noted: MCC and control cell lines, CellTiter-Glo viability, 72 h; series mostly up to 44.8 µM. In short, it runs like this:
(§3)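 Cells were treated for 72 hr at 37 degree celsius with compounds in 8- or 11-point dose response. Viability was read by CellTiter-Glo luminescence, normalized to no-cell (cytotoxicity) and DMSO controls.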

Assay [11] has as its system HACAT. The assay is described as above. To be noted: MCC and control cell lines, CellTiter-Glo viability, 72 h; at 44.8 µM (top of the series) unless noted. The essentials: as §3
Assay [12] deals with MCC-13. The assay is described as above. To be noted: MCC and control cell lines, CellTiter-Glo viability, 72 h; series mostly up to 46 µM. In short, it runs like this:
as §3

For assay [13], the system named is MCC-26. The assay is described as above. Conditions: MCC and control cell lines, CellTiter-Glo viability, 72 h; series mostly up to 46 µM. In short, it runs like this:
as §3

For assay [14], the system named is MKL-1. The description is as above. Conditions: MCC and control cell lines, CellTiter-Glo viability, 72 h; series mostly up to 46 µM. The essentials:
as §3

Assay [15] relates to MKL-2. The description is as above. To be noted: MCC and control cell lines, CellTiter-Glo viability, 72 h; series mostly up to 46 µM. The essentials:
as §3

Assay [16] deals with NIH3T3. The assay is described as above. To be noted: MCC and control cell lines, CellTiter-Glo viability, 72 h; at 44.8 µM (top of the series) unless noted. In short, it runs like this:
as §3

Assay [17] relates to UISO. The assay is described as above. To be noted: MCC and control cell lines, CellTiter-Glo viability, 72 h; series mostly up to 46 µM. The essentials: as §3
Assay [18] deals with WaGa. The assay is described as above. Conditions: MCC and control cell lines, CellTiter-Glo viability, 72 h; series mostly up to 46 µM. The essentials: as §3
The subject of assay [19] is C33A. Description: Primary qHTS to identify gynecologic anti-cancer compounds using libraries of approved drugs and bioactive compounds (AID 1345084). Also: % is scaled to controls: 0 for no effect and ±100 for the full control effect; nearly all actives have a fitted effect of over 55% in size. Conditions: Gynecologic cancer cell panel viability, ATPlite luminescence, 48 h; series mostly up to 57.5 µM. In short, it runs like this:
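Luminescence from the ATPlite ATP-monitoring reagent indicates viable cell number; lower signal means cytotoxicity. Cells received compound 16 h after seeding and were exposed for 48 h across five concentrations.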

For assay [20], the system named is HEK293T. Description: qHTS assay to identify novel small-molecules to repurpose for Merkel cell carcinoma treatment (AID 1296009). Also: nearly all actives have a fitted effect of over 60% in size. Also: potency is read from the fitted curve at half-maximal effect. Conditions: MCC and control cell lines, CellTiter-Glo viability, 72 h; at 44.8 µM (top of the series). The essentials: as §3

These results are taken from PubChem BioAssay (NCATS).

Where “and” joins values, the source holds several entries; their conditions need not be identical. Equal entries are not always repeated. Records with an inconclusive call do not appear. Where a structure was tested more than once in an assay, its records may differ in their call. Calls of active or inactive are those of the source. Calls follow the shape of the dose curve; as a rule, active = well fitted curve in the direction sought with a large enough effect; inconclusive = small, poorly fitted or top-dose-only effect, or another doubt; inactive = no such curve, though single readings can be large; an effect the other way counts as inactive or inconclusive.

As for `COc1ccc(C(=O)c2c(C)n(CCN3CCOCC3)c3ccccc23)cc1`, the Potency result in assay [1], in assay [2], in assay [3], in assay [4], in assay [12] and in assay [13] was “inactive” throughout. The Potency result in [14], in assay [15], in assay [17], in assay [18] and in assay [19] was “inactive” each time. Further, the max response in assay [5] was -23.7% (inactive); in assay [6], -9.73% (inactive); in assay [7] it was -26.9% (inactive); in [8] it was 5.69% (inactive) and 21.2% (inactive); in assay [9], -11.5% (inactive). Besides, the outcome in assay [5], in assay [7], in [9], in [10], in [11] and in assay [16] was inactive.

Take `CCN(CC)C(=O)N[C@@H]1C=C2c3cccc4[nH]cc(c34)C[C@@H]2N(C)C1`: the molecule was classed as inactive in [5], in [9], in assay [10] and in assay [16]. Further, the results for the max response in [6], in [7] and in [8] were -11.8% (inactive), -0.0252% (inactive) and -10.6% (inactive), respectively. The Potency result in assay [12], in [13], in [14], in assay [15], in assay [17] and in assay [18] was “inactive” in each case. For the same molecule, in assay [19], the Potency result was “inactive”.

Turning to `Clc1ccc(COC(Cn2ccnc2)c2ccc(Cl)cc2Cl)cc1` (configuration not stated), the Potency in assay [1] was 2.51 µM (active); in assay [2], 2.82 µM (active); in assay [3] it was 0.708 µM (active); in assay [4], 1.2 µM (active); in [13], 21.1 µM (active) and inactive; in assay [14], 23.7 µM (active) and inactive. The Potency in assay [17] is 15 µM (active). Moreover, the max response is 1.02% (inactive) in assay [5]; -11% (inactive) in [7]; -10.4% (inactive) and -10.7% (inactive) in assay [8]. In addition, the molecule was classed as inactive in assay [5] and in assay [10]. Moreover, the Potency entry in [12] and in [18] was “inactive” each time.

In the case of `OCCOc1ccccc1`, the Potency result in assay [1], in [2], in assay [3], in [4], in assay [12] and in [14] was “inactive” in each case. The Potency result in assay [15], in assay [17], in [18] and in [19] was “inactive” in each case. Moreover, the max response in [5] is 3.79% (inactive); in assay [6], 1.79% (inactive); in assay [8] it was 1.69% (inactive) and -18.4% (inactive); in assay [9] it was 0.364% (inactive). Moreover, the molecule was classed as inactive in assay [7] and in assay [11].

Turning to `COC[C@H]1OC(=O)c2coc3c2[C@@]1(C)C1=C(C3=O)C2CCC(=O)[C@@]2(C)C[C@H]1OC(C)=O` (some centres not stated), the max response in [5] is -6.6% (inactive); in [6], -95.7% (inactive) and 0.842% (inactive); in assay [7] it was -21.4% (inactive); in [8], -5.47% (inactive). For the same molecule, the molecule was called inactive in assay [7], in [8] and in assay [11]. The Potency result in [12], in assay [13], in [17] and in assay [19] was “inactive” throughout. The Potency in assay [14] is 11.8 µM (active); in assay [15], 7.43 µM (active); in assay [18] it was 8.33 µM (active).

Take `N[C@@H](Cc1ccc(Oc2cc(I)c(O)c(I)c2)c(I)c1)C(=O)O`: the max response was -1.97% (inactive) in [5], 6.84% (inactive) in assay [8] and -1.92% (inactive) in [9]. Also, the molecule was classed as inactive in assay [6], in assay [7], in [11] and in [20]. The Potency result in [12], in [13], in assay [14], in assay [15], in assay [17] and in assay [18] was “inactive” in each case. Also, the Potency result in assay [19] was “inactive”.

Take `O=c1oc2ccccc2c(O)c1C(CC(O)c1ccc(-c2ccc(Br)cc2)cc1)c1ccccc1` (configuration not stated): the max response is 0.6% (inactive) in assay [5], 4.03% (inactive) in assay [7], 0.095% (inactive) in [8] and 0.0262% (inactive) in assay [9]. Also, the molecule was called inactive in [6] and in assay [20]. Moreover, the Potency entry in [12], in assay [13], in assay [14], in [15], in assay [17] and in assay [18] was “inactive” throughout. The Potency entry in assay [19] was “inactive”.
